# Data published in PubChem BioAssay AID1159580 (chemical genetic matrix, 2015).
# Screen size: about 5,500 compounds; about 2,000 (36%) were called active. Roughly 18% stayed inconclusive and do not appear here. The list shows a part of the results. Values without a mark were called inactive. Rule as the data show it: active = normalized growth mostly below about 0.91 (no sharp cut-off); inconclusive = no clear call, values can overlap the other calls; inactive = mostly above about 0.92.
# Test: chemical genetic growth profiling, strain panel (AID 1159580);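 also: tested at 20 µM; growth read once vehicle control cultures reached saturation at 30 °C; 1 = growth at the plate median or of vehicle wells; lower values mean less growth of the strain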
# Conditions: S. cerevisiae deletion strains, growth OD
compound,measurement,setting,value
O=C(O[C@@H]1Cc2c(O)cc(O)cc2O[C@@H]1c1cc(O)c(O)c(O)c1-c1c([C@H]2Oc3cc(O)cc(O)c3C[C@H]2O)cc(O)c(O)c1O)c1cc(O)c(O)c(O)c1,normalized growth,"locus YAL013W, strain DEP1, stronger effect = lower value",0.0787 (active)
same,normalized growth,"locus YAL021C, strain ccr4, stronger effect = lower value",0.962
same,normalized growth,"locus YAL026C, strain drs2, stronger effect = lower value",0.965
same,normalized growth,"locus YAL030W, strain snc1, stronger effect = lower value",1.01
same,normalized growth,"locus YBL061C, strain skt5, stronger effect = lower value",0.997
same,normalized growth,"locus YBR009C, strain hhf1, stronger effect = lower value",0.979
same,normalized growth,"locus YBR021W, strain FUR4, stronger effect = lower value",1.03
same,normalized growth,"locus YBR023C, strain chs3, stronger effect = lower value",0.936
same,normalized growth,"locus YBR171W, strain sec66, stronger effect = lower value",1.02
same,normalized growth,"locus YBR229C, strain ROT2, stronger effect = lower value",0.387 (active)
same,normalized growth,"locus YBR231C, strain swc5, stronger effect = lower value",0.873 (active)
same,normalized growth,"locus YBR279W, strain paf1, stronger effect = lower value",0.978
same,normalized growth,"locus YCL011C, strain gbp2, stronger effect = lower value",0.988
same,normalized growth,"locus YCL016C, strain dcc1, stronger effect = lower value",0.988
same,normalized growth,"locus YCL029C, strain bik1, stronger effect = lower value",0.643 (active)
same,normalized growth,"locus YCL061C, strain MRC1, stronger effect = lower value",0.993
same,normalized growth,"locus YCL069W, strain vba3, stronger effect = lower value",1.01
same,normalized growth,"locus YCR088W, strain abp1, stronger effect = lower value",1.03
same,normalized growth,"locus YDL005C, strain med2, stronger effect = lower value",1.03
same,normalized growth,"locus YDL035C, strain GPR1, stronger effect = lower value",0.0755 (active)
same,normalized growth,"locus YDL040C, strain nat1, stronger effect = lower value",1
same,normalized growth,"locus YDL074C, strain BRE1, stronger effect = lower value",0.204 (active)
same,normalized growth,"locus YDL101C, strain DUN1, stronger effect = lower value",0.113 (active)
same,normalized growth,"locus YDL134C, strain PPH21, stronger effect = lower value",0.09 (active)
same,normalized growth,"locus YDL185W, strain tfp1, stronger effect = lower value",0.928
same,normalized growth,"locus YDL192W, strain arf1, stronger effect = lower value",0.553 (active)
same,normalized growth,"locus YDR001C, strain nth1, stronger effect = lower value",1.03
same,normalized growth,"locus YDR069C, strain doa4, stronger effect = lower value",0.893 (active)
same,normalized growth,"locus YDR101C, strain arx1, stronger effect = lower value",0.772 (active)
same,normalized growth,"locus YDR137W, strain rgp1, stronger effect = lower value",0.984
same,normalized growth,"locus YDR159W, strain sac3, stronger effect = lower value",1.14 [resistant] (active)
same,normalized growth,"locus YDR162C, strain NBP2, stronger effect = lower value",0.0726 (active)
same,normalized growth,"locus YDR195W, strain ref2",1.07
same,normalized growth,"locus YDR297W, strain sur2, stronger effect = lower value",0.981
same,normalized growth,"locus YDR318W, strain mcm21, stronger effect = lower value",0.61 (active)
same,normalized growth,"locus YDR334W, strain swr1, stronger effect = lower value",0.985
same,normalized growth,"locus YDR335W, strain msn5, stronger effect = lower value",0.979
same,normalized growth,"locus YDR388W, stronger effect = lower value",0.737 (active)
same,normalized growth,"locus YDR392W, strain spt3, stronger effect = lower value",1.02
same,normalized growth,"locus YDR502C, strain sam2, stronger effect = lower value",0.362 (active)
same,normalized growth,"locus YEL003W, strain gim4, stronger effect = lower value",0.968
same,normalized growth,"locus YEL037C, strain rad23, stronger effect = lower value",1
same,normalized growth,"locus YEL061C, strain CIN8 (second series), stronger effect = lower value",1.02
same,normalized growth,"locus YER015W, strain faa2, stronger effect = lower value",0.892 (active)
same,normalized growth,"locus YER016W, strain bim1, stronger effect = lower value",1.01
same,normalized growth,"locus YER110C, stronger effect = lower value",0.992
same,normalized growth,"locus YER111C, strain swi4, stronger effect = lower value",0.963
same,normalized growth,"locus YER155C, strain BEM2 (second series), stronger effect = lower value",1.03
same,normalized growth,"locus YER155C, strain BEM2, stronger effect = lower value",0.523 (active)
same,normalized growth,"locus YER167W, strain BCK2, stronger effect = lower value",0.295 (active)
same,normalized growth,"locus YFR010W, strain ubp6, stronger effect = lower value",0.986
same,normalized growth,"locus YGL078C, strain dbp3, stronger effect = lower value",0.983
same,normalized growth,"locus YGL086W, strain mad1, stronger effect = lower value",0.308 (active)
same,normalized growth,"locus YGL167C, strain pmr1, stronger effect = lower value",1
same,normalized growth,"locus YGL173C, strain kem1, stronger effect = lower value",0.961
same,normalized growth,"locus YGL227W, strain vid30, stronger effect = lower value",1.04
same,normalized growth,"locus YGL240W, strain doc1, stronger effect = lower value",1.09
same,normalized growth,"locus YGL248W, strain PDE1, stronger effect = lower value",0.146 (active)
same,normalized growth,"locus YGL253W, strain hxk2, stronger effect = lower value",1.01
same,normalized growth,"locus YGR078C, strain PAC10, stronger effect = lower value",0.414 (active)
same,normalized growth,"locus YGR135W, strain pre9, stronger effect = lower value",0.429 (active)
same,normalized growth,"locus YGR229C, strain SMI1, stronger effect = lower value",0.0837 (active)
same,normalized growth,"locus YGR252W, strain gcn5, stronger effect = lower value",0.516 (active)
same,normalized growth,"locus YHR013C, strain ard1, stronger effect = lower value",0.937
same,normalized growth,"locus YHR027C, strain rpn1, stronger effect = lower value",0.911 (active)
same,normalized growth,"locus YHR030C, strain SLT2, stronger effect = lower value",0.219 (active)
same,normalized growth,"locus YHR079C, strain IRE1 (second series), stronger effect = lower value",0.626 (active)
same,normalized growth,"locus YHR094C, strain hxt1, stronger effect = lower value",0.888 (active)
same,normalized growth,"locus YHR129C, strain ARP1, stronger effect = lower value",0.205 (active)
same,normalized growth,"locus YHR142W, strain chs7, stronger effect = lower value",0.969
same,normalized growth,"locus YHR200W, strain rpn10, stronger effect = lower value",0.569 (active)
same,normalized growth,"locus YIL066C, strain RNR3, stronger effect = lower value",0.0703 (active)
same,normalized growth,"locus YIL073C, strain SPO22, stronger effect = lower value",0.15 (active)
same,normalized growth,"locus YIL125W, strain kgd1, stronger effect = lower value",1.02
same,normalized growth,"locus YIR030C, strain dcg1, stronger effect = lower value",0.863 (active)
same,normalized growth,"locus YJL092W, strain hpr5, stronger effect = lower value",1.03
same,normalized growth,"locus YJL095W, strain BCK1 (second series), stronger effect = lower value",0.991
same,normalized growth,"locus YJL095W, strain BCK1, stronger effect = lower value",0.107 (active)
same,normalized growth,"locus YJL115W, strain asf1, stronger effect = lower value",1.03
same,normalized growth,"locus YJL129C, strain trk1, stronger effect = lower value",1.06
same,normalized growth,"locus YJL134W, strain LCB3, stronger effect = lower value",0.432 (active)
same,normalized growth,"locus YJL154C, strain vps35, stronger effect = lower value",1.02
same,normalized growth,"locus YJL164C, strain tpk1, stronger effect = lower value",0.941
same,normalized growth,"locus YJL166W, strain qcr8, stronger effect = lower value",0.984
same,normalized growth,"locus YJL168C, strain set2, stronger effect = lower value",0.934
